# TDP1 cell CPT: qHTS for Inhibitors of human tyrosyl-DNA phosphodiesterase 1 (TDP1): qHTS in cells in presence of CPT. chicken DT40 Tdp1-/-;hTDP1 cells + 20 nM CPT, ATP luminescence, 48 h. Potency, µM (top dose mostly 46.2 µM), for the others: top-dose activity change, negative = growth inhibition, most hits filed as inhibitors. hit rate 12% among 420,000; note: potency is the fitted concentration of half-maximal effect; nearly all actives have a fitted effect of over 55% in size
#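 Chicken DT40 Tdp1-/- cells stably complemented with human TDP1 were seeded at 400 cells/well in medium containing 20 nM camptothecin, exposed to pin-transferred compounds, and grown at 37 °C for at least 48 hr. Viability was read as ATP luminescence.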
# TDP1 cell noCPT: qHTS for Inhibitors of human tyrosyl-DNA phosphodiesterase 1 (TDP1): qHTS in cells in absence of CPT | DT40 Tdp1-/- hTDP1 cells, no CPT, ATP luminescence, 48 h | Potency, µM (top dose mostly 46.2 µM), without a hit: top-dose activity change, negative = growth inhibition, usual class: inhibitors | hit rate 15% among 420,000; note: potency is the fitted concentration of half-maximal effect; nearly all actives have a fitted effect of over 55% in size
#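 Camptothecin absent (DMSO only). Human TDP1-complemented DT40 knockout cells, 400 cells/well, 37 °C for minimum 48 hr; ATP measured via CellTiter-Glo, 30 min dark incubation, luminescence.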
# ELG1 repair inh: qHTS screen for small molecules that inhibit ELG1-dependent DNA repair in human embryonic kidney (HEK293T) cells expressing luciferase-tagged ELG1 | HEK293T ELG1-luciferase reporter, luminescence, 16 h; DNA damage induced by 5-fluorouridine | Potency, µM (highest dose often 46.1 µM), without a hit: at the top dose activity change, negative = inhibition, hits mostly inhibitors | hit rate 2.3% among 330,000 | AID 504467, 2011; note: potency is the fitted concentration of half-maximal effect; nearly all actives have a fitted effect of over 55% in size
#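 Overnight (16 hr) co-exposure of 2,000 cells/well to 5-fluorouridine and compound at 37 °C preceded detection. Luciferase was quantified via ONE-Glo luminescence; loss of signal denotes inhibition.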
# IL1B secr inh: qHTS for Inhibitors of Inflammasome Signaling: IL-1-beta AlphaLISA Primary Screen; THP-1 LPS/ATP IL-1B secretion, AlphaLISA, 16 h; hits give low values; hit rate 4.7% among 360,000; activity change, % at 57.5 µM; AID 743279, 2014; in the data active = activity change below about -50%; inconclusive = mostly about -30% to -49%
#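 THP-1 cells pretreated 1 hr with compounds (up to 57.5 uM final), then stimulated with LPS (250 ng/mL final) plus ATP (1.25 mM final); secreted IL-1B measured by AlphaLISA after 16 hr, decreased signal indicating inhibition.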
# Gal4-VP16 FLuc: VP16 counterscreen qHTS for inhibitors of ROR gamma transcriptional activity; Potency, µM (series often up to 53.6 µM), for inactives: top-dose activity, negative = inhibition, hits mostly inhibitors; Drosophila S2 Gal4-VP16 UAS-luciferase, luminescence, 20 h; hit rate 3.5% among 310,000;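 note: Gal4-VP16 expression switched on by copper sulfate through the metallothionein promoter; potency is the fitted concentration of half-maximal effect; nearly all actives have a fitted effect of over 50% in size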
# RORg inh: qHTS for inhibitors of ROR gamma transcriptional activity; Potency, µM (top dose mostly 53.6 µM), inactives show at the highest dose activity change, negative = inhibition, actives largely listed as inhibitors; Drosophila S2 Gal4-RORgamma UAS-luciferase reporter, 20 h; hit rate 5.4% among 310,000; Nuclear receptor ROR-gamma (Mus musculus), P51450; AID 2551, 2010; note: potency is the fitted concentration of half-maximal effect; nearly all actives have a fitted effect of over 60% in size
# Target sequence (P51450 whole entry, looked up, the tested form may be a part): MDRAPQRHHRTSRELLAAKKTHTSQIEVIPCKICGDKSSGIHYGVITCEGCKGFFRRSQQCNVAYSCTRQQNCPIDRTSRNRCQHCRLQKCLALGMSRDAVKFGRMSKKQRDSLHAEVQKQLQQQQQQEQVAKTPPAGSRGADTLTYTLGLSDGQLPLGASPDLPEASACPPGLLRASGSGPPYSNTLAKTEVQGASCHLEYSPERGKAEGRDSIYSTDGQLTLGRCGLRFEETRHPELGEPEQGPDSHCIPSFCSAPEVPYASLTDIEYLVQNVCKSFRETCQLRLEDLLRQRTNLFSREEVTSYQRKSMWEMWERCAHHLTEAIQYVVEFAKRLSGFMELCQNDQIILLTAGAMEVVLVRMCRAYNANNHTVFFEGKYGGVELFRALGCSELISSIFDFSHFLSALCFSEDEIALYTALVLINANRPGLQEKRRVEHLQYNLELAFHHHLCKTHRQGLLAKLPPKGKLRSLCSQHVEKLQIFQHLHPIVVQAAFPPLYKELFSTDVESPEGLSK
#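 Luciferase reporter read in Schneider cells carrying Gal4-RORγ (mouse) and UAS-Photinus luciferase; cells given compound 1 h before 700 uM copper sulfate induction, then incubated 20 h at ambient temperature.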
# Active calls of the source: *; u = inconclusive; x = no result shown. A selection: hits, their analogues and other compounds. The true share with any hit is near 21%. Unless noted, calls come from the whole dose curve; as a rule, active = well fitted curve in the direction sought with a large enough effect; inconclusive = small, poorly fitted or top-dose-only effect, or another doubt; inactive = no such curve, though single readings can be large; an effect the other way counts as inactive or inconclusive. % is set by controls: 0 for no effect and ±100 for the full control effect.
SMILES,TDP1 cell CPT,TDP1 cell noCPT,ELG1 repair inh,IL1B secr inh,Gal4-VP16 FLuc,RORg inh
Cc1ccc(-c2cc(C(=O)N3CCOCC3)c3ccccc3n2)o1,u,18µM*,u,6,x,x
COc1cccc(OC)c1C(=O)Nc1nc2cc3c(cc2s1)OCO3,7%,11%,4%,-3,-18%,-36%
CC(C)(C)C(=O)NC(=S)NNC(=O)c1ccc(-c2ccccc2)cc1,3.3µM*,2.1µM*,u,142,16µM*,u
O=C(C1CCC(CNS(=O)(=O)c2cccc3nsnc23)CC1)N1CCN(c2ccccn2)CC1 (stereo unspecified),u,23µM*,0%,10,2%,36%
CCc1nc2ccc(C(=O)N3CCN(C(=O)c4ccco4)CC3)cn2c1N(C)C(=O)Nc1ccccc1OC,-11%,-6%,x,4,x,x
O=C1c2ccccc2NC(c2ccc(Cl)cc2Cl)N1Cc1ccccc1 (stereo unspecified),23µM*,u,u,4,-11%,17%
COc1ccc2c(c1)c(=O)c(C(=O)c1ccccc1)cn2Cc1ccccc1,-7%,-14%,u,-5,-23%,-18%
Cc1ccc(CNc2nc3ccc(Cl)cc3n3nnnc23)cc1,-9%,-9%,x,x,x,x
COc1cc(/C=C2/SC(=S)N(Cc3ccccc3)C2=O)ccc1OS(C)(=O)=O,u,u,-15%,4,24%,6%
COc1ccc(C(C)(O)c2nc(-c3ccc(N(C)C)cc3)cs2)cc1 (stereo unspecified),18µM*,16µM*,x,-10,x,x
C#CCOCCOCCOCCNc1nc(N2CCN(C(=O)Cn3cc(CC(C)O)nn3)CC2)nc(N2CCN(C(=O)[C@H](C)n3cc(CCC(=O)O)nn3)CC2)n1 (stereo partly specified),5%,22%,x,1,x,x
CN(C)c1ccc(/C=C/c2c(Cl)cnc3ccccc23)cc1,11µM*,11µM*,x,x,x,x
Cc1cc(OCC(=O)N(Cc2ccco2)c2c(N)n(Cc3ccccc3)c(=O)[nH]c2=O)ccc1Cl,26µM*,u,2%,-23,x,x
Cc1noc(C)c1S(=O)(=O)Nc1ccc2c(c1)C(=O)N([C@H](C)CO)C[C@H](C)[C@@H](CN(C)C(=O)Nc1ccc3c(c1)OCO3)O2,0%,-8%,u,-5,x,x
COc1ccccc1CNC(=O)CSc1ccc(C(=O)Nc2ccccc2OC)cc1[N+](=O)[O-],9.2µM*,9.2µM*,u,4,-5%,-23%
CCOC(=O)c1cc(S(=O)(=O)NCc2ccc(Cl)cc2)[nH]n1,-10%,-20%,x,x,x,x
CC1(C)CC(=O)C=C(c2cccc(OC(=O)c3ccc(-c4ccccc4)cc3)c2)C1=O,-8%,u,x,-2,x,x
CCOC(=O)c1ccc(NS(=O)(=O)c2ccc3c(c2)CCN3C(=O)CC)cc1,13µM*,u,x,x,x,x
COc1ccc(NC(=O)c2nc[nH]c2C(=O)N(C)CCO)cc1,-14%,3%,x,-5,x,x
CCC(=O)N1CCc2cc(S(=O)(=O)N(C)c3ccc(OC)cc3OC)ccc21,u,u,u,-4,1%,45%
CC(C)(C)C(=O)Nc1ccccc1C(=O)OCc1cc(=O)n2ccsc2n1,-1%,-3%,x,x,x,x
O=C(/C=C/c1cccc(Cl)c1)Nc1ncccn1,-10%,-19%,u,-27,21%,31%
CCN1CCN(/C=N/c2nc3c(s2)CCCC3)CC1,-9%,-14%,u,0,7.1µM*,8.9µM*
C#CCOc1ccc2c(C)cc(=O)oc2c1,17%,u,22%,-6,11%,u
O=C(Nc1nc(-c2ccccc2)cs1)c1ccco1,u,u,u,-59*,-2%,26%
CCc1ccc2nc(NC(=O)CN3C(=O)NC4(CCCC4)C3=O)sc2c1,u,u,u,-16,x,x

# Assay outcomes as filed in PubChem.
